Measurements: PubChem BioAssay (NCI)
The panel holds about 79,000 compounds, 15% with a hit somewhere; the sample as a whole holds those more often. The source made the active and inactive calls. Cut-off read from the data, not from the text of the source: active = growth inhibition above about 70%; inactive = the rest.

Legend:
[1] = NCI Yeast Anticancer Drug Screen. Data for the mec2-1 strain (AID 157); conditions: S. cerevisiae mec2-1 strain, stronger effect = higher value
Summary of the method: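 mec2-1 yeast strain, carrying an alteration in DNA damage repair or cell cycle control, was exposed to compounds; growth inhibition was measured relative to vehicle-treated controls.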

[2] = NCI Yeast Anticancer Drug Screen. Data for the rad14 strain (AID 159);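 note: 0% = growth of vehicle-treated control cultures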; conditions: S. cerevisiae rad14 strain growth inhibition, stronger effect = higher value
Summary of the method: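 Yeast cells carrying a defined DNA-repair defect were exposed to compounds, and growth inhibition was calculated relative to vehicle-treated control cultures.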

[3] = NCI Yeast Anticancer Drug Screen. Data for the sgs1 mgt1 strain (AID 161);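 note: 0% = growth of cultures given vehicle only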; conditions: S. cerevisiae sgs1 mgt1 strain, stronger effect = higher value
Summary of the method: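 Percent growth inhibition was derived by comparing compound-exposed mutant yeast with vehicle-exposed cultures. The strain carries alterations in DNA damage repair.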

[4] = NCI Yeast Anticancer Drug Screen. Data for the CLN2oe strain (AID 163);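 note: 0% = growth of vehicle-only control cultures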; conditions: S. cerevisiae CLN2oe strain, stronger effect = higher value
Summary of the method: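 Yeast cells carrying a defined cell-cycle control alteration were exposed to test compounds. Growth inhibition was scored against vehicle-treated control cultures.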

[5] = NCI Yeast Anticancer Drug Screen. Data for the cln2 rad14 strain (AID 165);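 note: 0% = growth equal to vehicle treated cultures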; conditions: S. cerevisiae cln2 rad14 strain, stronger effect = higher value
Summary of the method: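 Yeast carrying cln2 and rad14 alterations (cell cycle control and DNA damage repair) were exposed to compounds. Growth inhibition was measured against vehicle-treated controls.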

[6] = NCI Yeast Anticancer Drug Screen. Data for the bub3 strain (AID 167); conditions: S. cerevisiae bub3 mutant strain, stronger effect = higher value
Summary of the method: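 Compounds were applied to a genetically altered yeast strain carrying a cell-cycle control defect. Growth inhibition was scored against vehicle-treated controls.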

[7] = NCI Yeast Anticancer Drug Screen. Data for the wt2 strain (AID 169);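 note: 0% = growth of vehicle-treated yeast cultures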; conditions: S. cerevisiae wt2 strain growth inhibition, stronger effect = higher value
Summary of the method: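 Yeast cells were exposed to test compounds, and growth inhibition was measured relative to vehicle-treated controls.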

[8] = NCI Yeast Anticancer Drug Screen. Data for the mlh1 strain (AID 171);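 note: 0% = growth of vehicle-treated control cultures of the same strain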; conditions: S. cerevisiae mlh1 strain growth inhibition, stronger effect = higher value
Summary of the method: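 Yeast carrying a defined genetic alteration in DNA damage repair or cell cycle control were exposed to test compounds. Growth inhibition was measured relative to vehicle-treated controls.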

[9] = NCI Yeast Anticancer Drug Screen. Data for the sgs1 strain (AID 173);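 note: 0% = growth of vehicle-only control cultures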; conditions: S. cerevisiae sgs1 mutant, stronger effect = higher value
Summary of the method: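 Yeast mutant strains carrying defined defects in DNA damage repair or cell cycle control were exposed to test compounds. Growth inhibition was scored against vehicle-treated controls.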

[10] = NCI Yeast Anticancer Drug Screen. Data for the mlh1 rad18 strain (AID 175); conditions: S. cerevisiae mlh1 rad18 strain growth inhibition, stronger effect = higher value
Summary of the method: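 Growth inhibition of the yeast strain was measured after compound exposure and expressed relative to vehicle-treated controls. The strain carries defined defects in DNA damage repair.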

[11] = NCI Yeast Anticancer Drug Screen. Data for the rad18 strain (AID 177); conditions: S. cerevisiae rad18 mutant growth inhibition, stronger effect = higher value
Summary of the method: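 Yeast carrying a defined DNA damage repair alteration were exposed to compounds. Growth inhibition was expressed relative to vehicle-treated controls.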

[12] = NCI Yeast Anticancer Drug Screen. Data for the rad52 strain (AID 147);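 note: 0% = growth of vehicle-treated control cultures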; conditions: S. cerevisiae rad52 mutant growth inhibition, stronger effect = higher value
Summary of the method: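 Yeast strain carrying a DNA damage repair alteration was exposed to test compounds. Growth inhibition was measured relative to vehicle-treated controls.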

[13] = NCI Yeast Anticancer Drug Screen. Data for the wt1 strain (AID 149);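 note: 0% = growth of vehicle-treated wt1 cultures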; conditions: S. cerevisiae wt1 strain (SPY 50644) growth inhibition, stronger effect = higher value
Summary of the method: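 Yeast wt1 strain exposed to compounds; growth inhibition measured relative to vehicle-treated controls.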

[14] = NCI Yeast Anticancer Drug Screen. Data for the rad50EPP+ strain (AID 151);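 note: 0% = growth of vehicle-treated control cultures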; conditions: S. cerevisiae rad50 mutant strain, stronger effect = higher value
Summary of the method: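 Yeast strain carrying rad50 alteration (rad50EPP+) exposed to compounds; growth inhibition measured relative to vehicle-treated controls.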

[15] = NCI Yeast Anticancer Drug Screen. Data for the rad50 strain (AID 155);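 note: 0% = growth of vehicle-only cultures of the same strain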; conditions: S. cerevisiae rad50 strain growth inhibition, stronger effect = higher value
Summary of the method: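 Yeast carrying a defined DNA repair defect were exposed to test compounds, and growth was compared with vehicle-treated controls to give percent inhibition.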

[16] = NCI Yeast Anticancer Drug Screen. Data for the mgt1 strain (AID 153); conditions: S. cerevisiae mgt1 mutant growth inhibition, stronger effect = higher value
Summary of the method: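 Yeast mgt1 strain (DNA repair/cell-cycle alteration panel) exposed to compounds; growth inhibition measured relative to vehicle-treated controls.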

[17] = at 5.0 µM (retest, dose inferred, filed as 0.5)
[18] = at 50.0 µM (retest, dose inferred, filed as 5.0)

Measured: growth inhibition

CC(=O)N1C(=O)/C(=C\C(=O)c2ccc(Cl)cc2)c2ccccc21
active: [1]; at 100.0 µM 91% | [2]; at 33.0 µM 71% | [2]; at 100.0 µM 92% | [3]; [18] 96% | [3]; at 50.0 µM 86.3% | [4]; at 100.0 µM 90% | [5]; [18] 91% | [5]; at 50.0 µM 77.2% | [6]; at 33.0 µM 81% | [6]; [18] 96% | [6]; at 50.0 µM 85.8% | [6]; at 100.0 µM 92% | [7]; at 11.0 µM 93% | [7]; at 33.0 µM 97% | [7]; at 100.0 µM 93% | [8]; at 33.0 µM 78% | [8]; at 100.0 µM 92% | [9]; at 33.0 µM 87% | [9]; at 100.0 µM 92% | [10]; [17] 80% | [10]; [18] 97% | [10]; at 50.0 µM 80.7% | [11]; at 33.0 µM 92% | [11]; at 100.0 µM 92%
inactive: [2]; at 1.2 µM -16% | [2]; at 3.7 µM -10% | [2]; at 11.0 µM 8% | [3]; [17] 41% | [4]; at 1.2 µM -38% | [4]; at 3.7 µM -14% | [4]; at 11.0 µM 2% | [4]; at 33.0 µM 66% | [5]; [17] 14% | [6]; at 1.2 µM 2% | [6]; at 3.7 µM -23% | [6]; [17] 13% | [6]; at 11.0 µM -15% | [7]; at 1.2 µM 25% | [7]; at 3.7 µM 52% | [8]; at 1.2 µM -18% | [8]; at 3.7 µM 2% | [8]; at 11.0 µM 31% | [9]; at 1.2 µM -15% | [9]; at 3.7 µM 17% | [9]; at 11.0 µM 49% | [11]; at 1.2 µM 14% | [11]; at 3.7 µM 32% | [11]; at 11.0 µM 66%

N#C/C(=C1C=C/C(=N/O)c2ccccc2/1)c1ccccc1
active: [12]; at 33.0 µM 84% | [12]; at 100.0 µM 71% | [15]; at 33.0 µM 92% | [15]; [18] 97% | [15]; at 50.0 µM 96.6% | [15]; at 100.0 µM 87% | [1]; [18] 97% | [1]; at 50.0 µM 98% | [2]; at 100.0 µM 71% | [3]; [18] 97% | [3]; at 50.0 µM 96.6% | [5]; [18] 97% | [5]; at 50.0 µM 95.8% | [6]; [18] 95% | [6]; at 50.0 µM 97.7% | [8]; at 33.0 µM 73% | [9]; at 33.0 µM 95% | [10]; [18] 96% | [10]; at 50.0 µM 91.5% | [11]; at 33.0 µM 88% | [11]; at 100.0 µM 80%
inactive: [12]; at 1.2 µM -1% | [12]; at 3.7 µM -1% | [12]; at 11.0 µM 1% | [13]; at 1.2 µM -3% | [13]; at 3.7 µM -4% | [13]; at 11.0 µM -6% | [13]; at 33.0 µM 53% | [13]; at 100.0 µM 56% | [14]; at 1.2 µM 7% | [14]; at 3.7 µM 13% | [14]; at 11.0 µM 16% | [14]; at 33.0 µM 36% | [14]; at 100.0 µM 35% | [15]; at 1.2 µM 2% | [15]; at 3.7 µM 1% | [15]; [17] 47% | [15]; at 11.0 µM 4% | [1]; at 1.2 µM -3% | [1]; at 3.7 µM -8% | [1]; [17] 24% | [1]; at 11.0 µM -8% | [1]; at 33.0 µM 52% | [1]; at 100.0 µM 49% | [2]; at 1.2 µM -3% | [2]; at 3.7 µM -6% | [2]; at 11.0 µM -3% | [2]; at 33.0 µM 55% | [3]; [17] 60% | [4]; at 1.2 µM -5% | [4]; at 3.7 µM -6% | [4]; at 11.0 µM -6% | [4]; at 33.0 µM 49% | [4]; at 100.0 µM 62% | [5]; [17] 8% | [6]; at 1.2 µM -6% | [6]; at 3.7 µM -10% | [6]; [17] 49% | [6]; at 11.0 µM -8% | [6]; at 33.0 µM 42% | [6]; at 100.0 µM 50% | [7]; at 1.2 µM -4% | [7]; at 3.7 µM -5% | [7]; at 11.0 µM -4% | [7]; at 33.0 µM 49% | [7]; at 100.0 µM 36% | [8]; at 1.2 µM -1% | [8]; at 3.7 µM -2% | [8]; at 11.0 µM 1% | [8]; at 100.0 µM 57% | [9]; at 1.2 µM -2% | [9]; at 3.7 µM -2% | [9]; at 11.0 µM 1% | [9]; at 100.0 µM 66% | [10]; [17] 49% | [11]; at 1.2 µM -1% | [11]; at 3.7 µM 3% | [11]; at 11.0 µM -1%

[Pt].c1ccc(P(CCP(c2ccccc2)c2ccccc2)CCP(c2ccccc2)c2ccccc2)cc1
active: [12]; at 33.0 µM 89% | [12]; at 100.0 µM 84% | [13]; at 33.0 µM 94% | [13]; at 100.0 µM 90% | [14]; at 100.0 µM 85% | [16]; at 33.0 µM 92% | [16]; at 100.0 µM 94% | [2]; at 33.0 µM 81% | [2]; at 100.0 µM 91% | [4]; at 33.0 µM 95% | [4]; at 100.0 µM 88% | [7]; at 33.0 µM 83% | [7]; at 100.0 µM 93% | [8]; at 33.0 µM 94% | [8]; at 100.0 µM 92% | [9]; at 33.0 µM 96% | [9]; at 100.0 µM 94% | [11]; at 33.0 µM 94% | [11]; at 100.0 µM 83%
inactive: [12]; at 1.2 µM -15% | [12]; at 3.7 µM 2% | [12]; at 11.0 µM 7% | [13]; at 1.2 µM -1% | [13]; at 3.7 µM 6% | [13]; at 11.0 µM 19% | [14]; at 1.2 µM -8% | [14]; at 3.7 µM -1% | [14]; at 11.0 µM 11% | [14]; at 33.0 µM 61% | [16]; at 1.2 µM -5% | [16]; at 3.7 µM -18% | [16]; at 11.0 µM 2% | [2]; at 1.2 µM 4% | [2]; at 3.7 µM -2% | [2]; at 11.0 µM 22% | [4]; at 1.2 µM -18% | [4]; at 3.7 µM -4% | [4]; at 11.0 µM 4% | [7]; at 1.2 µM -7% | [7]; at 3.7 µM -4% | [7]; at 11.0 µM 2% | [8]; at 1.2 µM 5% | [8]; at 3.7 µM -5% | [8]; at 11.0 µM -1% | [9]; at 1.2 µM 2% | [9]; at 3.7 µM 5% | [9]; at 11.0 µM 41% | [11]; at 1.2 µM -33% | [11]; at 3.7 µM 6% | [11]; at 11.0 µM 20%
